Source: PubChem (National Center for Advancing Translational Sciences (NCATS))
HT1080 IDH1KD tx – kills HT-1080 cells with IDH1 knockdown. 360,000 tested, 2% active. HT-1080 IDH1 knockdown viability, ATP luminescence, 48 h. Potency, µM (titrated, usually from 46.1 µM), for inactives: at the highest dose activity, negative = toxicity, actives largely listed as cytotoxic. AID 686971;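 also: potency is read from the fitted curve at half-maximal effect; 0% = DMSO wells and -100% = cell-free medium wells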
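Assay cells: HT-1080 with IDH1 knockdown, 750 per well, RPMI/5% FBS. Exposure: 48 h at 37 °C following 2 h pre-incubation. Read: CellTiter-Glo luminescence; fitted concentration-response, curve class assigned.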
HT1080NT lethal – kills 2HG-producing HT-1080-NT fibrosarcoma cells. HT-1080-NT fibrosarcoma viability, CellTiter-Glo ATP luminescence, 48 h. Potency, µM (titrated, usually from 46.1 µM), for the others: at the top dose activity, negative = less viability, most hits filed as cytotoxic. 360,000 tested, 1.6% active. AID 686970;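 also: NT is the 2HG producing partner of a matched IDH1 knockdown line; potency is read from the fitted curve at half-maximal effect; 0% = DMSO-treated cells and -100% = media-only wells without cells; nearly all actives have a fitted effect of over 55% in size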
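Toxicity toward the 2HG-producing NT line was scored as %Activity, normalised to DMSO and no-cell wells, from CellTiter-Glo luminescence after 48 hours' treatment.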
IL-1B inflam inh – inflammasome signaling inhibition, IL-1 beta readout; THP-1 LPS/ATP IL-1B secretion, AlphaLISA, 16 h; stronger effect = lower value; activity change, % at 57.5 µM; 360,000 tested, 4.7% active; in the data active = activity change below about -50%; inconclusive = mostly about -30% to -49%
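THP-1 cells pretreated 1 hr with compounds (up to 57.5 uM final), then stimulated with LPS (250 ng/mL final) plus ATP (1.25 mM final); secreted IL-1B measured by AlphaLISA after 16 hr, decreased signal indicating inhibition.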
12-LOX inh – inhibitors of human 12S-lipoxygenase ALOX12. purified 12hLO, xylenol orange hydroperoxide absorbance. AID 1671190. P18054. Potency, µM (series often up to 108 µM), inactives show at the highest dose activity change, negative = inhibition, actives largely listed as inhibitors. 580,000 tested, 1.1% active; also: potency is read from the fitted curve at half-maximal effect
Target sequence (P18054 whole entry, looked up): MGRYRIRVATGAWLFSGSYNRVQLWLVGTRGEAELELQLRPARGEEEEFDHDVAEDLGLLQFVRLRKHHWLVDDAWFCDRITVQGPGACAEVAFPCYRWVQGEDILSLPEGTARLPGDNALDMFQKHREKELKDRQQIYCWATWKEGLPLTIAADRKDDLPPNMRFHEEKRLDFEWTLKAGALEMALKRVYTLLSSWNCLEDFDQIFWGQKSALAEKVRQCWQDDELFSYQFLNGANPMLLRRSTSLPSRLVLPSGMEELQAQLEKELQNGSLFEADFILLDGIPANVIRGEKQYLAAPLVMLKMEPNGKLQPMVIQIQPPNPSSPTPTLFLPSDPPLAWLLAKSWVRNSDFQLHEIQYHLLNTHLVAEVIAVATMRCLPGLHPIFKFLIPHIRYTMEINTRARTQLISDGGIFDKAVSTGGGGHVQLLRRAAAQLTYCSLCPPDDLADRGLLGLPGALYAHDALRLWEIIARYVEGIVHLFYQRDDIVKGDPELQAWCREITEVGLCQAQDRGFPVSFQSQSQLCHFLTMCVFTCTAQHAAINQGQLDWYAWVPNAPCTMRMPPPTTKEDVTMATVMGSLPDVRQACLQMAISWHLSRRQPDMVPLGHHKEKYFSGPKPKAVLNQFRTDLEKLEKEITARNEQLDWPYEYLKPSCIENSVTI
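Purified human 12hLO at 150 nM in 25 mM Hepes, 0.01% Triton X-100, pH 7.0, preincubated 15 min at room temperature with compound. Reaction started with 40 uM arachidonic acid, 30 min at room temperature. Hydroperoxide measured by Fe-xylenol orange, 573/405 nm absorbance ratio.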
DT40 TDP1 no CPT – qHTS for Inhibitors of human tyrosyl-DNA phosphodiesterase 1 (TDP1): qHTS in cells in absence of CPT | Potency, µM (doses to about 46.2 µM), for inactives: at the top dose activity change, negative = growth inhibition, usual class: inhibitors | 420,000 tested, 15% active | AID 686978, 2013 | DT40 Tdp1-/- hTDP1 cells, no CPT, ATP luminescence, 48 h; also: potency is read from the fitted curve at half-maximal effect; nearly all actives have a fitted effect of over 55% in size
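Cells were dispensed at 400 per well, compounds added by pin tool, plates incubated ≥48 hr at 37 °C, then CellTiter-Glo added for 30 min at room temperature before luminescence reading. Line: DT40 Tdp1-/- complemented with hTDP1; camptothecin omitted.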
DT40 TDP1 CPT – DT40-hTDP1 cell growth loss with CPT; chicken DT40 Tdp1-/-;hTDP1 cells + 20 nM CPT, ATP luminescence, 48 h; Potency, µM (titrated, usually from 46.2 µM), for inactives: top-dose activity change, negative = growth inhibition, hits mostly inhibitors; 420,000 tested, 12% active; AID 686979; also: potency is read from the fitted curve at half-maximal effect; nearly all actives have a fitted effect of over 55% in size
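Cell growth measured by CellTiter-Glo luminescence after a minimum 48 h, 37 C compound exposure with 20 nM CPT in Tdp1-knockout DT40 cells stably expressing hTDP1, seeded 400/well; qHTS titration format.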
* = called active by the depositor; [ ] = dose if it differs, or a comment. Only a selection was taken, and hits are over-represented in it overall. Unless noted, calls follow the shape of the dose curve; as a rule, active = well fitted curve in the direction sought with a large enough effect; inconclusive = small, poorly fitted or top-dose-only effect, or another doubt; inactive = no such curve, though single readings can be large; an effect the other way counts as inactive or inconclusive. Unless noted, % is scaled to controls: 0 for no effect and ±100 for the full control effect.

How did COc1ccc(-c2nnc(SCC(=O)NCc3ccc(C)cc3)nc2-c2ccc(OC)c(OC)c2)cc1OC do in these assays?
12-LOX inh: -14%; DT40 TDP1 no CPT: 18µM*; DT40 TDP1 CPT: 15µM*

What do the screens show for `Oc1cccc(O)c1O`?
DT40 TDP1 no CPT: inconclusive; DT40 TDP1 CPT: 6µM*

Results for CNc1nc(Nc2ccccc2C)c2cnn(-c3ccccc3)c2n1 ?
12-LOX inh: 3%

How did CCC1CCCCN1CCCNC(=O)C1CCN(Cc2nc(-c3ccc(Cl)cc3)oc2C)CC1 (stereo unspecified) do in these assays?
HT1080 IDH1KD tx: inconclusive; HT1080NT lethal: 18µM*; IL-1B inflam inh: -90*; DT40 TDP1 no CPT: 2.6µM*; DT40 TDP1 CPT: 3.7µM*

Results for Nc1cccc2c1C(=O)N(C(=O)/C=C/c1cccc(F)c1)C2=O ?
HT1080 IDH1KD tx: 16µM*; HT1080NT lethal: 18µM*; IL-1B inflam inh: -70*; 12-LOX inh: inconclusive; DT40 TDP1 no CPT: inconclusive; DT40 TDP1 CPT: inconclusive

How did CCOc1ccc(S(=O)(=O)NCCc2sc(-c3ccc(C)cc3)nc2C)cc1 do in these assays?
12-LOX inh: 2%; DT40 TDP1 no CPT: 16µM*; DT40 TDP1 CPT: inconclusive

How did CC(=O)Nc1sc2c(c1C(c1cccc(Cl)c1)N1CCN(CCO)CC1)CCCC2 (stereo unspecified) do in these assays?
HT1080 IDH1KD tx: -4%; HT1080NT lethal: -9%; IL-1B inflam inh: -16; 12-LOX inh: 49%; DT40 TDP1 no CPT: 26µM*; DT40 TDP1 CPT: 16µM*

What do the screens show for `COc1ccc(-c2cc(=O)oc3cc(OCC(C)=O)ccc23)cc1`?
HT1080 IDH1KD tx: 1%; HT1080NT lethal: 1%; IL-1B inflam inh: -1; 12-LOX inh: 1%; DT40 TDP1 no CPT: -24%; DT40 TDP1 CPT: -24%

How did Cc1ccc2[nH]cc(C(C(=O)O)N3CCN(c4ccc(F)cc4)CC3)c2c1 (stereo unspecified) do in these assays?
12-LOX inh: -8%

What do the screens show for `CC(=O)Nc1ccccc1OCC(=O)NC(C)c1ccc(F)cc1` (stereo unspecified)?
HT1080 IDH1KD tx: -19%; HT1080NT lethal: 4%; IL-1B inflam inh: -9; 12-LOX inh: -3%; DT40 TDP1 no CPT: inconclusive; DT40 TDP1 CPT: 13µM*

Results for CC(C)C(NC(=O)/C=C/c1ccc(Cl)cc1)C(C)C ?
12-LOX inh: 13%

How did Cc1ccc(S(=O)(=O)N2CCN(c3nc(-c4cccs4)nc4ccccc34)CC2)c(C)c1 do in these assays?
HT1080 IDH1KD tx: 1%; HT1080NT lethal: 23%; DT40 TDP1 no CPT: inconclusive; DT40 TDP1 CPT: inconclusive

How did O=c1c2ccccc2nc(/C=C/c2cccc([N+](=O)[O-])c2)n1CCO do in these assays?
HT1080 IDH1KD tx: -10%; HT1080NT lethal: -17%; IL-1B inflam inh: inconclusive; 12-LOX inh: -4%; DT40 TDP1 no CPT: inconclusive; DT40 TDP1 CPT: -9%

What do the screens show for `CC(C)CCNC(=O)c1cnc2n1CCN(Cc1cccs1)CC2`?
12-LOX inh: 9%[176 µM]

What do the screens show for `CC(c1ccccc1)N1CCC(CNC(=S)Nc2cccc(Cl)c2)C1` (stereo unspecified)?
HT1080 IDH1KD tx: 18µM*; HT1080NT lethal: 18µM*; IL-1B inflam inh: -80*; 12-LOX inh: inconclusive; DT40 TDP1 no CPT: inconclusive; DT40 TDP1 CPT: inconclusive

What do the screens show for `CCC(=O)N1CCc2ccc(OCc3nc(C(=O)NCCOC)co3)cc2C1c1ccc(C)cc1` (stereo unspecified)?
12-LOX inh: 14%

How did OC(COc1cccc2ccccc12)CN1CCN(c2ccc(Cl)cc2)CC1 (stereo unspecified) do in these assays?
HT1080 IDH1KD tx: -10%; HT1080NT lethal: -20%; IL-1B inflam inh: -14; 12-LOX inh: -6%; DT40 TDP1 no CPT: 23µM*; DT40 TDP1 CPT: inconclusive

What do the screens show for `COc1ccc(S(=O)(=O)N(Cc2nc(-c3ccc(C)cc3)no2)C2CCCCC2)cc1`?
12-LOX inh: -19%; DT40 TDP1 no CPT: 7.3µM*; DT40 TDP1 CPT: 8.2µM*

How did CC(=O)N1CCCc2cc(S(=O)(=O)CCC(=O)N3CCN(c4cccc(C)c4)C(C)C3)ccc21 (stereo unspecified) do in these assays?
HT1080 IDH1KD tx: 1%; HT1080NT lethal: -4%; IL-1B inflam inh: 4; 12-LOX inh: 5%[57.4 µM]; DT40 TDP1 no CPT: inconclusive; DT40 TDP1 CPT: 21µM*

Results for CC(C(=O)NC1CCN(Cc2ccccc2)CC1)N1Cc2ccccc2C1=O (stereo unspecified) ?
12-LOX inh: -25%

What do the screens show for `O=C(Nc1cccc(F)c1)Nc1ccc2n(c1=O)C[C@H]1C[C@@H]2CN(C(=O)c2ccc(F)cc2)C1`?
12-LOX inh: 23%

What do the screens show for `O=C(NNC(=S)NC(=O)c1ccccc1[N+](=O)[O-])c1ccc(Cl)cc1Cl`?
HT1080 IDH1KD tx: -7%; HT1080NT lethal: -18%; IL-1B inflam inh: 21; 12-LOX inh: inconclusive; DT40 TDP1 no CPT: inconclusive; DT40 TDP1 CPT: inconclusive

How did O=C(NC1CCCC1)c1cc2c(Cl)nc3ccccc3c2s1 do in these assays?
12-LOX inh: -7%

What do the screens show for `Cc1ccc(C)c(S(=O)(=O)N2CCCCC2CCNC(=O)C(=O)NCc2cccnc2)c1` (stereo unspecified)?
HT1080 IDH1KD tx: -16%; HT1080NT lethal: -3%; IL-1B inflam inh: 3; 12-LOX inh: 13%; DT40 TDP1 no CPT: inconclusive; DT40 TDP1 CPT: inconclusive

What do the screens show for `CCc1ccc(C2CC(c3ccc(Cl)cc3)=NNC2=O)cc1` (stereo unspecified)?
HT1080 IDH1KD tx: -1%; HT1080NT lethal: 6%; IL-1B inflam inh: -52*; 12-LOX inh: 0%; DT40 TDP1 no CPT: inconclusive; DT40 TDP1 CPT: inconclusive

How did Cc1ccc(Nc2ncc(C(=O)NCCCN3CCN(C)CC3)c3ccccc23)cc1Cl do in these assays?
HT1080 IDH1KD tx: 26µM*; HT1080NT lethal: 16µM*; IL-1B inflam inh: -78*; 12-LOX inh: -17%; DT40 TDP1 no CPT: inconclusive; DT40 TDP1 CPT: inconclusive

What do the screens show for `Cc1occc1C(=O)N1CC(F)(F)C[C@H]1c1nc(C2CC2)no1`?
12-LOX inh: 0%
